Measurements taken from PubChem BioAssay (NCI).
Compounds without any hit were thinned out: in the full panel of roughly 79,000, 15% have a hit. Calls of active or inactive are those of the source. Cut-off read from the data, not from the text of the source: active = growth inhibition above about 70%; inactive = the rest.

What was measured:
[1] = NCI Yeast Anticancer Drug Screen. Data for the rad50 strain (AID 155);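 note: 0% = growth of vehicle-only cultures of the same strain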; conditions: S. cerevisiae rad50 strain growth inhibition, active compounds read high
In short: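 Relative growth inhibition (compound vs vehicle) was measured in yeast with a defined repair-gene alteration.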

[2] = NCI Yeast Anticancer Drug Screen. Data for the mec2-1 strain (AID 157); conditions: S. cerevisiae mec2-1 strain, active compounds read high
In short: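 Growth inhibition is read against vehicle-treated controls after compound exposure of the mec2-1 yeast strain, which is defective in DNA damage repair or cell cycle control.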

[3] = NCI Yeast Anticancer Drug Screen. Data for the sgs1 mgt1 strain (AID 161);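 note: 0% = growth of cultures given vehicle only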; conditions: S. cerevisiae sgs1 mgt1 strain, active compounds read high
In short: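 Percent growth inhibition was derived by comparing compound-exposed mutant yeast with vehicle-exposed cultures. The strain carries alterations in DNA damage repair.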

[4] = NCI Yeast Anticancer Drug Screen. Data for the cln2 rad14 strain (AID 165);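 note: 0% = growth equal to vehicle treated cultures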; conditions: S. cerevisiae cln2 rad14 strain, active compounds read high
In short: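 Growth inhibition, relative to vehicle-treated controls, is the read-out. The test organism is a yeast strain with defined genetic alterations, cln2 rad14.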

[5] = NCI Yeast Anticancer Drug Screen. Data for the bub3 strain (AID 167); conditions: S. cerevisiae bub3 mutant strain, active compounds read high
In short: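 Screening used yeast with an engineered genetic alteration affecting cell cycle control. Compound-exposed cultures were compared with vehicle cultures, and reduced growth was taken as inhibition.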

[6] = NCI Yeast Anticancer Drug Screen. Data for the mlh1 rad18 strain (AID 175); conditions: S. cerevisiae mlh1 rad18 strain growth inhibition, active compounds read high
In short: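 Cells of a genetically altered yeast strain, deficient in DNA damage repair, were treated with compound. Their growth was then compared with that of vehicle-treated cultures to give inhibition.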

[7] = at 5.0 µM (retest, dose inferred, filed as 0.5)
[8] = at 50.0 µM (retest, dose inferred, filed as 5.0)

Measured: growth inhibition

Cc1cc2ccc(N)nc2[nH]c1=O
inactive: [1]; [7] -7% | [1]; [8] -4% | [1]; at 50.0 µM 25.6% | [2]; [7] -2% | [2]; [8] -3% | [2]; at 50.0 µM 27.2% | [3]; [7] -4% | [3]; [8] 0% | [3]; at 50.0 µM 10.3% | [4]; [7] -3% | [4]; [8] -1% | [5]; [7] 1% | [5]; [8] 5% | [5]; at 50.0 µM 12.7% | [6]; [7] -2% | [6]; [8] 1% | [6]; at 50.0 µM 24.8%
active: [4]; at 50.0 µM 85.4%

Cc1ccc2c(ccc3ccccc32)c1
active: [1]; at 50.0 µM 74.3% | [5]; at 50.0 µM 71%
inactive: [1]; [7] -23% | [1]; [8] 42% | [2]; [7] 1% | [2]; [8] 10% | [2]; at 50.0 µM 16.4% | [3]; [7] -7% | [3]; [8] 16% | [3]; at 50.0 µM 57.5% | [4]; [7] -25% | [4]; [8] -12% | [4]; at 50.0 µM 10.2% | [5]; [7] -15% | [5]; [8] 38% | [6]; [7] -67% | [6]; [8] 39% | [6]; at 50.0 µM 34.6%

CC(C)OP(=O)(OC(C)C)/C(I)=N/Nc1ccc([N+](=O)[O-])cc1
inactive: [1]; [7] -7% | [1]; [8] -1% | [1]; at 50.0 µM 68.7% | [2]; [7] -6% | [2]; [8] 8% | [2]; at 50.0 µM 13.9% | [3]; [7] 6% | [3]; [8] 37% | [3]; at 50.0 µM 38.4% | [4]; [7] -14% | [4]; [8] 14% | [4]; at 50.0 µM 13.1% | [5]; [7] 1% | [5]; [8] -1% | [5]; at 50.0 µM 61.7% | [6]; [7] 9% | [6]; [8] 4% | [6]; at 50.0 µM 70%

O=C(c1ccccc1)c1ccc(Br)cc1O
inactive: [1]; [7] -3% | [1]; [8] 21% | [1]; at 50.0 µM 57% | [2]; [7] -9% | [2]; [8] 12% | [2]; at 50.0 µM 21.9% | [3]; [7] -4% | [3]; [8] 33% | [3]; at 50.0 µM 31.8% | [4]; [7] -5% | [4]; [8] 9% | [4]; at 50.0 µM 28.1% | [5]; [7] -12% | [5]; [8] -11% | [5]; at 50.0 µM 38.1% | [6]; [7] 1% | [6]; [8] 8% | [6]; at 50.0 µM 68.8%

O=C1Nc2ccccc2SC1c1ccccc1 (configuration not stated)
inactive: [1]; [7] 3% | [2]; [7] 15% | [3]; [7] -2% | [4]; [7] 10% | [5]; [7] 19% | [6]; [7] 10%
active: [1]; [8] 97% | [1]; at 50.0 µM 98.2% | [2]; [8] 99% | [2]; at 50.0 µM 99.6% | [3]; [8] 99% | [3]; at 50.0 µM 99.5% | [4]; [8] 99% | [4]; at 50.0 µM 98.8% | [5]; [8] 98% | [5]; at 50.0 µM 99.3% | [6]; [8] 99% | [6]; at 50.0 µM 98.8%

CN(C)CC(CN(C)C)C(=O)C1CCCCC1
inactive: [1]; [7] 25% | [2]; [7] 2% | [3]; [7] -9% | [4]; [7] 19% | [4]; at 50.0 µM 10.3% | [5]; [7] 7% | [5]; at 50.0 µM 23.2% | [6]; [7] 12%
active: [1]; [8] 90% | [1]; at 50.0 µM 81.2% | [2]; [8] 96% | [2]; at 50.0 µM 94.7% | [3]; [8] 71% | [3]; at 50.0 µM 76.8% | [4]; [8] 89% | [5]; [8] 98% | [6]; [8] 95% | [6]; at 50.0 µM 96.6%

O=C(O)C(O)C(O)C(O)C(O)CO.[Ag] (configuration not stated)
active: [1]; [7] 99% | [1]; [8] 98% | [1]; at 50.0 µM 99.2% | [2]; [7] 99% | [2]; [8] 99% | [2]; at 50.0 µM 99.3% | [3]; [7] 99% | [3]; [8] 99% | [3]; at 50.0 µM 99.5% | [4]; [7] 99% | [4]; [8] 98% | [4]; at 50.0 µM 99.3% | [5]; [7] 99% | [5]; [8] 98% | [5]; at 50.0 µM 99.3% | [6]; [7] 99% | [6]; [8] 98% | [6]; at 50.0 µM 99%

Brc1ccc(N=NN2CCCC2)cc1
inactive: [1]; [7] 14% | [1]; [8] 12% | [2]; [7] 0% | [2]; [8] 8% | [2]; at 50.0 µM 59.6% | [3]; [7] 33% | [3]; [8] 33% | [4]; [7] 36% | [4]; [8] 36% | [4]; at 50.0 µM 68% | [5]; [7] 30% | [5]; [8] 37% | [6]; [7] 7% | [6]; [8] 5%
active: [1]; at 50.0 µM 74% | [3]; at 50.0 µM 86.4% | [5]; at 50.0 µM 85.6% | [6]; at 50.0 µM 86.1%

Cc1ccc(NC2=CC(=O)C(NO)c3ccccc32)cc1 (configuration not stated)
active: [5]; [8] 83% | [6]; [8] 79%
inactive: [1]; [7] 14% | [1]; [8] 66% | [1]; at 50.0 µM 38.6% | [2]; [7] 19% | [2]; [8] 66% | [2]; at 50.0 µM 20.6% | [3]; [7] 16% | [3]; [8] 68% | [3]; at 50.0 µM 35.6% | [4]; [7] 10% | [4]; [8] 40% | [4]; at 50.0 µM 44.5% | [5]; [7] 21% | [5]; at 50.0 µM 21.9% | [6]; [7] 13% | [6]; at 50.0 µM 60.5%
